This note sets out measurements from PubChem BioAssay AID651812 (National Center for Advancing Translational Sciences (NCATS), 2012).

Screen size: about 2,100 compounds; about 650 (31%) were called active. Roughly 16% stayed inconclusive and do not appear here. The call rests on the fitted dose curve; in most records, active means well fitted inhibition curve with a large enough effect; inconclusive means small, poorly fitted or top-dose-only effect; inactive means flat fitted curve, though single readings scatter. Some of the results follow.
Potency means the concentration at half of the fitted maximal effect.

This experiment is described as follows: qHTS for inhibitors of Vif-A3G interactions: Cherry picks. Further: nearly all actives have a fitted effect of over 80% in size. On activity, negative = fluorescence increase: % of control where 0% means no effect. The conditions noted are these: HeLa A3G-eYFP + Vif (tagged APOBEC3G with the HIV-1 protein that degrades it), 24 h; Potency: eYFP fluorescence increase; series mostly up to 36.9 µM; activity, negative = fluorescence increase: at the top concentration. In a few lines:
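Cherry-picked compounds tested at several concentrations on A3G-eYFP/Vif HeLa cells for 24 hours; loss of Vif-driven degradation read as eYFP fluorescence by cytometric plate imaging, 488 nm excitation, 500-530 nm emission.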
For `CCOC(=O)c1cc(-c2ccccc2C)n(CC2CC(c3ccc(OC)cc3)=NO2)n1` (stereo unspecified), the “activity, negative = fluorescence increase” value is -4.85% (inactive).

Consider `Cc1cc2ccccn2c1C(=O)c1ccc([N+](=O)[O-])o1`, for which the Potency was 18.4 µM (active).

With `CCn1nc(-c2ccccc2)c2nc3ccccc3nc21`, the Potency is 16.4 µM (active).

In the case of `CN(C)c1ccc(/C=C/c2ccnc3ccc(-c4ccccc4)cc23)cc1`, the Potency was 18.4 µM (active).

Take `NC(=S)N/N=C/c1cccc(O)c1O`: the “activity, negative = fluorescence increase” value was -2.38% [at 46.1 µM] (inactive).

For `O=C(Nc1ccc(N2CCOCC2)cc1)c1cccc2ccccc12`, the “activity, negative = fluorescence increase” value was -3.81% (inactive).

`CCOC(=O)c1ccc(NC(=S)NC(=O)C2CCCC2)cc1`: the “activity, negative = fluorescence increase” value is 13.5% [at 46.1 µM] (inactive).

`COc1ccc(S(=O)(=O)Nc2cccc(-c3ccc4nncn4n3)c2)cc1`: the “activity, negative = fluorescence increase” value was -5.05% (inactive).

Turning to `CC[n+]1ccccc1/C=C1\Sc2ccc(C)cc2N1C`, the Potency is 20.6 µM (active).

Take `COc1cc(C(=O)NCCOc2cc(C)cc(C)c2)c(Br)c(OC)c1OC`: the “activity, negative = fluorescence increase” value is 2.34% (inactive).

Take `O=C(Cn1ncc(Cl)c(Cl)c1=O)Nc1ccc2c(c1)OCO2`: the “activity, negative = fluorescence increase” value is -1.73% (inactive).

As to `COc1cccc(C(=O)Nc2ccc(N3CCCC3)cc2)c1`, the “activity, negative = fluorescence increase” value was -6.33% (inactive).

Turning to `COc1ccc2nc(NC(=O)c3nc(S(=O)(=O)Cc4cccc(C)c4)ncc3Cl)sc2c1`, the “activity, negative = fluorescence increase” value was -0.58% [at 46.1 µM] (inactive).

`Cc1c(CCCl)c(Cl)n2c(nc3ccccc32)c1C#N`: the “activity, negative = fluorescence increase” value is -5.86% (inactive).

For `NC(=O)c1ccc(Cn2c(C(=O)c3cc(Cl)c(N)c(Cl)c3)c3ccccc3[n+]2[O-])cc1`, the “activity, negative = fluorescence increase” value is -3.16% (inactive).

For `CCCCN(CCC(=O)O)c1ccc(/C=C/c2ccnc3ccccc23)cc1`, the Potency was 18.4 µM (active).

As to `CC(=O)Nc1cccc(-c2ccnc3c2CC(C(=O)Nc2ccc(Cl)cc2)O3)c1` (stereo unspecified), the “activity, negative = fluorescence increase” value was -16.3% (inactive).

On to `O=C1S/C(=C\c2ccc(N3CCOCC3)o2)C(=O)N1c1ccccc1`, for which the Potency is 2.8 µM (active).

For the compound `CCN1CCc2c(sc(NC(=O)c3ccc(S(=O)(=O)N(CC)c4ccccc4)cc3)c2C(N)=O)C1`, the Potency was 17.7 µM (active).

For the compound `O=C(N/N=C/c1ccsc1)c1cc(-c2cccs2)nc2ccccc12`, the “activity, negative = fluorescence increase” value was -2.5% (inactive).

`COC(=O)C1=C(C)NC2=C(C(=O)CC(c3cccs3)C2)C1c1ccsc1` (stereo unspecified): the “activity, negative = fluorescence increase” value was 0.506% (inactive).

With `CCCC(=O)NC(c1ccc(OC)cc1)c1ccc2cccnc2c1O` (stereo unspecified), the “activity, negative = fluorescence increase” value was 2.17% [at 46.1 µM] (inactive).

In the case of `Cc1ccc(SC2=C(Sc3ccc(C)cc3)C(=O)c3ccccc3C2=O)cc1`, the Potency is 16.4 µM (active).

For `CC(=O)c1cccc(-c2ccnc3c2CC(C(=O)Nc2ccc(Cl)cc2)O3)c1` (stereo unspecified), the “activity, negative = fluorescence increase” value is 1.72% (inactive).

On to `COc1ccc(C(=O)N/N=C/c2cc(Br)ccc2O)cc1OC`, for which the “activity, negative = fluorescence increase” value was 0.135% [at 46.1 µM] (inactive).

`CC(C)OC(=O)c1c2c(n3ccccc13)C(=O)c1ccccc1C2=O`: the Potency is 10.3 µM (active).

As to `COC(=O)c1nnn(-c2nonc2N)c1CN1CCc2ccccc21`, the “activity, negative = fluorescence increase” value is 0.0341% (inactive).

Regarding `CN(C)c1ccc(C=C2SC(=S)N(Cc3ccco3)C2=O)cc1`, the Potency was 2.8 µM (active).

Consider `CCCSc1nnc(N2C(=O)C(O)=C(C(=O)c3ccco3)C2c2ccccc2F)s1` (stereo unspecified), for which the “activity, negative = fluorescence increase” value is -1.17% [at 46.1 µM] (inactive).

`CCN(CC)c1ccc(/C=C/c2cccc[n+]2C)c(OC)c1`: the Potency was 17.7 µM (active).

As to `CCOC(=O)C1=C(C)N=c2sc(=Cc3cc(Cl)c(OCC(=O)O)c(Cl)c3)c(=O)n2C1c1cccc(OC)c1` (stereo unspecified), the “activity, negative = fluorescence increase” value is -25.7% (inactive).

Turning to `O=C(Nc1nc2c(F)cccc2s1)c1ccc([N+](=O)[O-])o1`, the “activity, negative = fluorescence increase” value was -7.65% [at 46.1 µM] (inactive).

As to `CCN(CC)c1ccc(/C=C/c2ccccn2)cc1`, the Potency is 14.6 µM (active).

In the case of `COc1ccc2nc3ccccc3nc2c1NC(=O)c1ccc(Cl)cc1`, the Potency was 20.6 µM (active).

As to `CC(=O)c1cccc(NC(=O)C2CCCN(S(=O)(=O)c3cccc4nonc34)C2)c1` (stereo unspecified), the “activity, negative = fluorescence increase” value was -16.3% [at 46.1 µM] (inactive).

As for `CCOc1ccccc1N1CC(c2nc3ccccc3n2Cc2c(C)cc(C)cc2C)CC1=O` (stereo unspecified), the “activity, negative = fluorescence increase” value was -1.13% [at 46.1 µM] (inactive).

On to `Cc1ccc(CNC(=O)c2cccc3c2C(=O)c2ccc(N4CCCCC4)cc2S3(=O)=O)cc1`, for which the Potency is 20.6 µM (active).

Turning to `Cc1ccc2nc(C)c(C(=O)NN=C3CCCCCC3)n2c1`, the “activity, negative = fluorescence increase” value is 1.33% (inactive).

As to `CSc1nsc(/C=C/Nc2ccc(O)cc2C)c1C#N`, the Potency is 20.6 µM (active).

With `Oc1sc(C=Nc2ccc(F)cc2)c2ccccc12`, the Potency was 2.91 µM (active).

In the case of `Cc1ccc2nsnc2c1NC(=O)c1ccc(-c2cc(Cl)ccc2Cl)o1`, the Potency is 15.8 µM (active).

For the compound `CC(C)COc1ccc(C(=O)N/C(=C/c2cccc([N+](=O)[O-])c2)C(=O)O)cc1`, the “activity, negative = fluorescence increase” value is -7.22% (inactive).

As to `CC(=O)c1cc2c(cc1NS(=O)(=O)c1ccc(C)cc1)OCCO2`, the “activity, negative = fluorescence increase” value was -0.455% (inactive).

Take `CN1/C(=C/C=C(C#N)C#N)C(C)(C)c2ccccc21`: the Potency is 18.4 µM (active).

As for `COc1ccc2nc(NC(=O)Nc3ccccc3OC)sc2c1`, the “activity, negative = fluorescence increase” value was 0.903% (inactive).

Take `COc1ccc(NS(=O)(=O)c2cc([N+](=O)[O-])ccc2N/N=C/c2c(C)[nH]c3ccccc23)cc1`: the Potency is 14.6 µM (active).

As to `Cc1ccc(/C=N/NC(=O)C2COc3ccccc3O2)s1` (stereo unspecified), the “activity, negative = fluorescence increase” value is -6.59% (inactive).

With `COC(=O)Nc1ccc(S(=O)(=O)N2CCCc3ccccc32)cc1`, the “activity, negative = fluorescence increase” value was -4.64% (inactive).

Consider `CO/N=C\CC(=O)Nc1ccc(Oc2ccccc2)cc1`, for which the “activity, negative = fluorescence increase” value was -4.61% (inactive).

In the case of `Cc1ccc(CSc2nc(-c3ccc(C(C)(C)C)cc3)nc3cc(=O)[nH]n23)cc1`, the “activity, negative = fluorescence increase” value was 0.591% [at 46.1 µM] (inactive).

In the case of `O=C1Nc2ccc(Br)cc2C12NNc1ccccc1O2` (stereo unspecified), the Potency was 17.7 µM (active).

In the case of `Cc1ccc(-c2cc(NC=O)c3ncc(-c4cccc(C(=O)N(C)C)c4)n3c2)cc1`, the “activity, negative = fluorescence increase” value is -12.4% (inactive).

Consider `CCOC(=O)c1c(CN(CC)CC)n(-c2ccccc2)c2ccc(O)cc12`, for which the “activity, negative = fluorescence increase” value was -3% (inactive).

`CCC[N+](C)(C)c1ccc(/C=C/c2ccncc2)cc1`: the Potency was 18.4 µM (active).

For `Cc1cc(C(F)(F)F)c(C#N)c(SCC(=O)Nc2nc3ccccc3s2)n1`, the Potency was 18.4 µM (active).

On to `CC[N+](C)(C(=O)O)/C(=C\c1ccccc1)c1ccnc2ccccc12` (stereo unspecified), for which the Potency was 18.4 µM (active).

For the compound `CC[n+]1ccccc1/C=C/c1ccc(N(C)C)cc1`, the Potency was 18.4 µM (active).

As for `C=CCSc1nc2ccccc2n1C(=O)/C=C/c1cc(OC)c(OC)c(OC)c1`, the “activity, negative = fluorescence increase” value was 2.28% (inactive).

`CCOC(=O)N1CCN(C(=O)c2cc(-c3ccc(OCC)cc3)nc3ccccc23)CC1`: the “activity, negative = fluorescence increase” value was 0.415% (inactive).

As for `COc1cc(C(=O)NCCOc2cc(C)cc(C)c2)cc(OC)c1OC`, the “activity, negative = fluorescence increase” value is -7.09% (inactive).

In the case of `COc1ccc2c(Cl)c(C(=O)N/N=C3\CCCC(=O)C3)sc2c1`, the Potency is 17.7 µM (active).

On to `O=c1c2ccccc2sc2ccc(NCCCN3CCOCC3)cc12`, for which the Potency was 18.4 µM (active).

Take `COc1ccc(CN(C(C)=O)c2cccc(C)c2C)cc1`: the “activity, negative = fluorescence increase” value was -5.97% (inactive).

For `COc1ccc(C(=O)NC2CCCc3ccccc32)cc1[N+](=O)[O-]` (stereo unspecified), the “activity, negative = fluorescence increase” value is 1.3% (inactive).

With `CCOC(=O)N1CCN(C(=O)c2ccccc2-c2ccccc2)CC1`, the “activity, negative = fluorescence increase” value was -0.014% (inactive).

On to `N#CC1=C(S)N(c2ccc(F)cc2)C2(CCCCC2)NC1=O`, for which the “activity, negative = fluorescence increase” value was -2.54% [at 46.1 µM] (inactive).
